Growth inhibition data for nine compounds are collected here from PubChem BioAssay (NCI).

Compounds without any hit were thinned out: in the full panel of roughly 79,000, 15% have a hit. Values without a mark were called inactive. Activity calls are given as the source filed them. Rule as the data show it: active = growth inhibition above about 70%; inactive = the rest.

Assay [1] in a line: NCI Yeast Anticancer Drug Screen. Data for the rad50 strain (AID 155).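 Also: 0% = growth of vehicle-only cultures of the same strain.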 The note with it: S. cerevisiae rad50 strain growth inhibition, hits give high values. The method in brief:
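Cells are treated with compound, grown, and their growth is then scored against vehicle-only cultures of the same repair-deficient yeast strain.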

Assay [2] can be described thus: NCI Yeast Anticancer Drug Screen. Data for the mec2-1 strain (AID 157). The note with it: S. cerevisiae mec2-1 strain, hits give high values. The method, boiled down: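 Cells of the genetically defined mec2-1 yeast strain are incubated with test compound. Inhibition of growth is calculated against vehicle-treated controls.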
Assay [3] can be described thus: NCI Yeast Anticancer Drug Screen. Data for the sgs1 mgt1 strain (AID 161).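 Also: 0% = growth of cultures given vehicle only.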 The note with it: S. cerevisiae sgs1 mgt1 strain, hits give high values. The method in brief: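 Read-out: growth inhibition vs vehicle controls. Cells: mutant yeast strain deficient in DNA damage repair.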
A short description of assay [4]: NCI Yeast Anticancer Drug Screen. Data for the cln2 rad14 strain (AID 165).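 Also: 0% = growth equal to vehicle treated cultures.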 To be noted: S. cerevisiae cln2 rad14 strain, hits give high values. The method, boiled down: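 The screen exposed genetically defined yeast (cln2 rad14) to test compounds and scored growth inhibition relative to vehicle-treated controls.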
The nature of assay [5]: NCI Yeast Anticancer Drug Screen. Data for the bub3 strain (AID 167). The note with it: S. cerevisiae bub3 mutant strain, hits give high values. The method, boiled down:
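Part of a panel of yeast mutants defective in DNA damage repair or cell cycle regulation. Each strain is grown with compound, and inhibition is calculated relative to solvent-treated cultures.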

Assay [6] in a line: NCI Yeast Anticancer Drug Screen. Data for the mlh1 rad18 strain (AID 175). To be noted: S. cerevisiae mlh1 rad18 strain growth inhibition, hits give high values. The method, boiled down:
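Compound-treated yeast growth, normalised to vehicle controls. Strain bears defined DNA repair mutations.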

[7] abbreviates: at 5.0 µM (retest, dose inferred, filed as 0.5).
Where [8] appears, read: at 50.0 µM (retest, dose inferred, filed as 5.0).

For `CCOC(=O)C(/N=N\c1nn[nH]n1)/N=N/c1ncn[nH]1` (configuration not stated), the growth inhibition in assay [1] (setting [7]) was -7%; in assay [1] (setting [8]), -8%; in assay [1] (at 50.0 µM) it was 97.7% (active); in assay [2] (setting [7]), -28%; in assay [2] (setting [8]), -6%; in assay [2] (at 50.0 µM), 99.5% (active). Moreover, the growth inhibition in assay [3] (setting [7]) was -6%; in assay [3] (setting [8]), -1%; in assay [3] (at 50.0 µM), 73.2% (active); in assay [4] (setting [7]), -2%; in assay [4] (setting [8]) it was -10%; in assay [4] (at 50.0 µM) it was 93.2% (active). The growth inhibition was -6% in assay [5] (setting [7]); -3% in assay [5] (setting [8]); 98.8% (active) in assay [5] (at 50.0 µM); -7% in assay [6] (setting [7]); -5% in assay [6] (setting [8]); 99.2% (active) in assay [6] (at 50.0 µM).
Turning to `CC1=CC2OC3CC4OC(=O)/C=C/C=C/C(C(C)O)OCC(O)C(C)CC(=O)OCC2(CC1O)C4(C)C31CO1` (configuration not stated), the growth inhibition in assay [1] (setting [7]) was 39%; in assay [1] (setting [8]), 96% (active); in assay [1] (at 50.0 µM), 90.4% (active); in assay [2] (setting [7]) it was 40%; in assay [2] (setting [8]), 99% (active); in assay [2] (at 50.0 µM), 91.9% (active). In addition, the growth inhibition was 48% in assay [3] (setting [7]); 94% (active) in assay [3] (setting [8]); 92.2% (active) in assay [3] (at 50.0 µM); 34% in assay [4] (setting [7]); 94% (active) in assay [4] (setting [8]); 90.3% (active) in assay [4] (at 50.0 µM). The growth inhibition in assay [5] (setting [7]) is 25%; in assay [5] (setting [8]) it was 95% (active); in assay [5] (at 50.0 µM), 91% (active); in assay [6] (setting [7]), 42%; in assay [6] (setting [8]), 98% (active); in assay [6] (at 50.0 µM), 89.2% (active).
For the compound `COC(=O)C(C)(C)[n+]1c(C)cc(C)cc1C`, the growth inhibition in assay [1] (setting [7]) is -13%; in assay [1] (setting [8]), -6%; in assay [1] (at 50.0 µM), -5.45%; in assay [2] (setting [7]) it was -5%; in assay [2] (setting [8]), -35%; in assay [2] (at 50.0 µM), -3%. Also, the growth inhibition is -17% in assay [3] (setting [7]); -14% in assay [3] (setting [8]); -3.1% in assay [3] (at 50.0 µM); -10% in assay [4] (setting [7]); -8% in assay [4] (setting [8]); -7.1% in assay [4] (at 50.0 µM). Moreover, the growth inhibition is 1% in assay [5] (setting [7]); 8% in assay [5] (setting [8]); -6.5% in assay [5] (at 50.0 µM); -1% in assay [6] (setting [7]); 5% in assay [6] (setting [8]); 5.9% in assay [6] (at 50.0 µM).
As to `Cc1c(N)nc([C@H](CC(N)=O)NC[C@H](N)C(N)=O)nc1C(=O)N[C@H](C(=O)N[C@H](C)[C@@H](O)CC(=O)N[C@H](C(=O)NC(O[C@@H]1O[C@@H](C)[C@@H](N)[C@@H](O)[C@H]1O)C(O)c1nc(-c2nc(C(=O)NCCCCN)cs2)cs1)[C@@H](C)O)[C@@H](O[C@@H]1O[C@@H](CO)[C@@H](O)[C@H](O)[C@@H]1O[C@H]1O[C@H](CO)[C@@H](O)[C@H](OC(N)=O)[C@@H]1O)c1c[nH]cn1` (some centres not stated), the growth inhibition in assay [1] (setting [7]) is 96% (active); in assay [1] (setting [8]), 98% (active); in assay [1] (at 50.0 µM) it was 91.7% (active); in assay [2] (setting [7]), 98% (active); in assay [2] (setting [8]), 98% (active); in assay [2] (at 50.0 µM), 92.8% (active). The growth inhibition in assay [3] (setting [7]) is 98% (active); in assay [3] (setting [8]), 98% (active); in assay [3] (at 50.0 µM) it was 92.7% (active); in assay [4] (setting [7]), 96% (active); in assay [4] (setting [8]), 97% (active); in assay [4] (at 50.0 µM), 89.8% (active). The growth inhibition in assay [5] (setting [7]) is 97% (active); in assay [5] (setting [8]) it was 98% (active); in assay [5] (at 50.0 µM), 92.9% (active); in assay [6] (setting [7]), 94% (active); in assay [6] (setting [8]), 97% (active); in assay [6] (at 50.0 µM), 90.2% (active).
`CCCCC(CC)CNP(=S)(NCC(CC)CCCC)NCC(CC)CCCC` (configuration not stated): the growth inhibition was -3% in assay [1] (setting [7]); 37% in assay [1] (setting [8]); 58.9% in assay [1] (at 50.0 µM); -3% in assay [2] (setting [7]); 30% in assay [2] (setting [8]); 9.55% in assay [2] (at 50.0 µM). Further, the growth inhibition was -4% in assay [3] (setting [7]); 27% in assay [3] (setting [8]); 6.25% in assay [3] (at 50.0 µM); -2% in assay [4] (setting [7]); 20% in assay [4] (setting [8]); 35.8% in assay [4] (at 50.0 µM). In addition, the growth inhibition in assay [5] (setting [7]) is -5%; in assay [5] (setting [8]), 37%; in assay [5] (at 50.0 µM), 13.4%; in assay [6] (setting [7]), -5%; in assay [6] (setting [8]) it was 33%; in assay [6] (at 50.0 µM), 69.1%.
With `CC1(C)OC2OC3C(CN(CCCl)Cc4ccccc4)OC(c4ccccc4)OC3C2O1` (configuration not stated), the growth inhibition in assay [1] (setting [7]) is 5%; in assay [1] (setting [8]), 18%; in assay [1] (at 50.0 µM), 5.3%; in assay [2] (setting [7]), -26%; in assay [2] (setting [8]), -4%; in assay [2] (at 50.0 µM) it was 8.75%. The growth inhibition in assay [3] (setting [7]) is -10%; in assay [3] (setting [8]), 31%; in assay [3] (at 50.0 µM), -0.9%; in assay [4] (setting [7]), -2%; in assay [4] (setting [8]), -1%; in assay [4] (at 50.0 µM) it was 33.8%. The growth inhibition was 0% in assay [5] (setting [7]); 23% in assay [5] (setting [8]); -2.9% in assay [5] (at 50.0 µM); -23% in assay [6] (setting [7]); 49% in assay [6] (setting [8]); 14.2% in assay [6] (at 50.0 µM).
Turning to `ClCCN(CCCl)c1ccc(CN2CCCN(Cc3ccc(N(CCCl)CCCl)cc3Cl)C2c2ccncc2)c(Cl)c1`, the growth inhibition was 2% in assay [1] (setting [7]); 91% (active) in assay [1] (setting [8]); 93.5% (active) in assay [1] (at 50.0 µM); 4% in assay [2] (setting [7]); 96% (active) in assay [2] (setting [8]); 96.8% (active) in assay [2] (at 50.0 µM). Besides, the growth inhibition in assay [3] (setting [7]) is -4%; in assay [3] (setting [8]), 96% (active); in assay [3] (at 50.0 µM), 93.9% (active); in assay [4] (setting [7]), -5%; in assay [4] (setting [8]), 94% (active); in assay [4] (at 50.0 µM) it was 43.9%. Moreover, the growth inhibition is 0% in assay [5] (setting [7]); 93% (active) in assay [5] (setting [8]); 1.9% in assay [5] (at 50.0 µM); 9% in assay [6] (setting [7]); 95% (active) in assay [6] (setting [8]); 97.1% (active) in assay [6] (at 50.0 µM).
As to `CC[n+]1c(/C=C/c2ccc(N(CCCl)CCCl)cc2)ccc2cc(I)ccc21`, the growth inhibition is 99% (active) in assay [1] (setting [7]); 99% (active) in assay [1] (setting [8]); 91% (active) in assay [1] (at 50.0 µM); 99% (active) in assay [2] (setting [7]); 99% (active) in assay [2] (setting [8]); 90.8% (active) in assay [2] (at 50.0 µM). In addition, the growth inhibition was 99% (active) in assay [3] (setting [7]); 99% (active) in assay [3] (setting [8]); 89.5% (active) in assay [3] (at 50.0 µM); 99% (active) in assay [4] (setting [7]); 99% (active) in assay [4] (setting [8]); 88.9% (active) in assay [4] (at 50.0 µM). Besides, the growth inhibition in assay [5] (setting [7]) was 99% (active); in assay [5] (setting [8]) it was 99% (active); in assay [5] (at 50.0 µM), 91.5% (active); in assay [6] (setting [7]) it was 99% (active); in assay [6] (setting [8]), 99% (active); in assay [6] (at 50.0 µM), 88.7% (active).
Consider `CC(O)([CH2][Hg][Cl])C(O)[CH2][Hg][Cl]` (configuration not stated), for which the growth inhibition is 98% (active) in assay [1] (setting [7]); 99% (active) in assay [1] (setting [8]); 99.2% (active) in assay [1] (at 50.0 µM); 99% (active) in assay [2] (setting [7]); 100% (active) in assay [2] (setting [8]); 99.5% (active) in assay [2] (at 50.0 µM). Further, the growth inhibition in assay [3] (setting [7]) was 98% (active); in assay [3] (setting [8]) it was 99% (active); in assay [3] (at 50.0 µM) it was 99.3% (active); in assay [4] (setting [7]), 98% (active); in assay [4] (setting [8]) it was 99% (active); in assay [4] (at 50.0 µM), 97.7% (active). In addition, the growth inhibition was 99% (active) in assay [5] (setting [7]); 99% (active) in assay [5] (setting [8]); 99.4% (active) in assay [5] (at 50.0 µM); 99% (active) in assay [6] (setting [7]); 99% (active) in assay [6] (setting [8]); 97.5% (active) in assay [6] (at 50.0 µM).
